Bioassay records as filed in PubChem BioAssay.
KAT2A inh – blocks human GCN5L2 histone acetyltransferase; Q92830; GCN5L2 HAT assay, ThioGlo1 CoA-SH fluorescence; Potency, µM (top dose mostly 58.9 µM), inactives show at the highest dose activity change, negative = inhibition, usual class: inhibitors; actives 0.21% (n = 390,000); AID 504327; note: potency is the fitted concentration of half-maximal effect; % is set by controls: 0 for no effect and ±100 for the full control effect
Target sequence (Q92830 whole entry, looked up): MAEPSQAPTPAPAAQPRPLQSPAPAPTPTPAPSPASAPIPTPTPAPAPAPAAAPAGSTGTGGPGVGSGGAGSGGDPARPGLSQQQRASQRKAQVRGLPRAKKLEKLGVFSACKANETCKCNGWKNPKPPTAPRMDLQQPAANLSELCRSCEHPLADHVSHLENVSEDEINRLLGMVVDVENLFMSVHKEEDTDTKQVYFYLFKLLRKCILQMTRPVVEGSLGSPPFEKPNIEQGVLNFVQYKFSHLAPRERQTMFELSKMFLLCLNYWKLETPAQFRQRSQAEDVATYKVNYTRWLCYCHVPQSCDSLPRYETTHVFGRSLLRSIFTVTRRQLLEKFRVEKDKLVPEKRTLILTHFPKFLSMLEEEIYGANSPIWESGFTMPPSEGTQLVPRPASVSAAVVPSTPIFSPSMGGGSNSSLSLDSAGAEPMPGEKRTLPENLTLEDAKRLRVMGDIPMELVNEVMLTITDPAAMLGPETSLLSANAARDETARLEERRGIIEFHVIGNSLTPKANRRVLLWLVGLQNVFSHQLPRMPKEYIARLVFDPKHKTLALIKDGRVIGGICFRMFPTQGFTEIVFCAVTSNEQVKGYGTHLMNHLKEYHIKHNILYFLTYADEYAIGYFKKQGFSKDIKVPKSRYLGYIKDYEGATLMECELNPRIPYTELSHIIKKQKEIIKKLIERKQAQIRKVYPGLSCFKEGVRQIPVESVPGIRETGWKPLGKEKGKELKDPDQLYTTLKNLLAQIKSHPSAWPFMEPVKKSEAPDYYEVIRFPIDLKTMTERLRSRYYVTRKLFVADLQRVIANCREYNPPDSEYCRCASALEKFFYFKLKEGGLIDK
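GCN5L2 (20nM final) in 50mM HEPES, 0.1mM EDTA pH 7.5, 0.01% Tween-20 was preincubated 15 min at room temperature with compound, then given ThioGlo1 (50uM), H3(1-25) peptide (75uM) and acetyl-CoA (70uM); CoA-thiol fluorescence (Ex340/Em540) was read at 0 and 20 min.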
Rango release inh – prevents RanGTP from dissociating the Rango-importin beta complex. O95149+P62826. Biochemical FRET Rango-importin beta, RanGTP-induced dissociation. Potency, µM (highest dose often 46.1 µM), for the others: at the highest dose activity change, negative = inhibition. actives 0.071% (n = 340,000). AID 540253; calls by dose curve; note: potency is the fitted concentration of half-maximal effect; % of control where 0% means no effect; nearly all actives have a fitted effect of over 45% in size
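Compounds preincubate 5 min with complex of recombinant Rango and importin beta in PBS with 1 mM DTT. Ran (0.6 uM) loaded with 2 mM GTP plus 0.2 uM RCC1 starts dissociation; FRET is recorded 45 min later.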
PI5P4K alpha inh – inhibitors of human PI5P4K alpha; PI5P4Kalpha enzyme, ADP-Glo luminescence, 60 min; hits give low values; max response, %; actives 1.2% (n = 330,000); AID 652105; active = max response of -50% or lower; inconclusive = between -30% and -50%; inactive = -30% or higher; note: value at the top dose of about 77 µM; % is set by controls: 0 for no effect and ±100 for the full control effect
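Enzyme plus substrate dispensed, test compounds pinned in, then ATP (5 microM final) added. After 60 min at RT, ADP-Glo reagent 1 for 45 min and reagent 2 for 30 min preceded luminescence imaging.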
VDR inh – blocks the human vitamin D receptor; P11473; VDR-SRC2-3 peptide fluorescence polarization, 2 h; Potency, µM, without a hit: max response, negative = inhibition, hits mostly inhibitors; actives 0.93% (n = 400,000); note: potency is the fitted concentration of half-maximal effect; % is set by controls: 0 for no effect and ±100 for the full control effect
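Compounds are added to VDR with labelled SRC2-3 coactivator peptide and held 2 h at room temperature. Inhibition of the VDR–peptide interaction is then read as a change in fluorescence polarization.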
PLK1 PBD inh – PLK1 (human) polo-box domain binding inhibition; P53350; Plk1 PBD binding of FITC phosphopeptide, fluorescence polarization; Potency, µM, without a hit: max response, negative = inhibition, most hits filed as inhibitors; actives 2.8% (n = 360,000); note: potency is the fitted concentration of half-maximal effect; series mostly up to about 57 µM; % is set by controls: 0 for no effect and ±100 for the full control effect; nearly all actives have a fitted effect of over 65% in size
Rango-impB inh – Rango-importin beta binding inhibition. Q14974. Rango CFP/YFP FRET sensor + importin beta, 45 min. Potency, µM (series often up to 92.2 µM), inactives show top-dose inhibition of complex formation. actives 0.031% (n = 340,000). AID 540263; calls by dose curve;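 note: potency is the fitted concentration of half-maximal effect; 0% = DMSO wells and 100% = buffer wells lacking importin beta; nearly all actives have a fitted effect of over 15% in size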
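FRET biosensor Rango (snurportin 1 IBB between N-terminal EYFP and C-terminal Cerulean), 50 nM in PBS/1 mM DTT/0.02% Tween-20/0.1% BSA, preincubated 5 min RT with compound; 0.125 microM importin beta added, 45 min RT, CFP/YFP FRET ratio read.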
Numbers without * were called inactive; u = inconclusive; x = no result shown; ! = not confirmed by another sample; [ ] = dose if it differs, or a comment. In the library only some 3.6% were active in any assay of this set; here they are far more common. Unless noted, calls come from the whole dose curve; as a rule, active = well fitted curve in the direction sought with a large enough effect; inconclusive = small, poorly fitted or top-dose-only effect, or another doubt; inactive = no such curve, though single readings can be large; an effect the other way counts as inactive or inconclusive.

SMILES	KAT2A inh	Rango release inh	PI5P4K alpha inh	VDR inh	PLK1 PBD inh	Rango-impB inh
Fc1ccc2[nH]c3c(NCc4ccco4)ncnc3c2c1	x	x	x	-8.2%	x	x
Fc1cccc(/C=N/Nc2nncc3ccccc23)c1	-1.5%	7.4%	-11.9	u	21.2µM*	0.0%
CN1CCC(=C2c3ccccc3C(O)c3ccccc32)CC1 (stereo unspecified)	14.2%	-0.2%	3.1	10.6%	-0.6%	-1.0%
O=c1nc2ccccc2c(NS(=O)(=O)c2ccc(Cl)cc2)n1-c1ccccc1	3.16µM*	-7.1%	-0.2	-18.9%	u	-6.7%
CCn1c(N)c(C(=O)Nc2ccccc2C(=O)OC)sc1=S	-2.7%	0.6%	-13.4	-5.5%	11.9µM*	-0.6%
CCOC(=O)CSc1nc(-c2ccc(OC)cc2)ns1	-5.3%	-3.1%	7.3	-8.3%	10.6µM*	-0.1%
Cc1[nH][nH]c(=O)c1[C@@H](c1ccccc1[N+](=O)[O-])C(C#N)C#N	-2.7%	-5.2%	-15.4	u	23.8µM*	u
CCOC(=O)C(Cc1ccccc1)NC(=O)CCc1c(C)nc2ncnn2c1C (stereo unspecified)	-1.3%	0.5%	0.6	1.0%	-6.5%	u
O=S1(=O)CC(O)C(NCc2ccco2)C1 (stereo unspecified)	-19.1%	-5.6%	0.1	u	-3.5%	-1.6%
O=C(Nc1nc2c(F)c(F)c(F)cc2s1)c1ccco1	-8.3%	15.6%	-0.7	-20.6%	-1.4%	-1.9%
Cc1ccc(C2=CSC3=NS(=O)(=O)CCN23)cc1	1.5%	-2.1%	1.0	-9.8%	-12.6%	2.2%
CCn1nnnc1SCC(=O)N1CCCc2ccccc21	-2.5%	-4.3%	-3.4	-19.4%	26.7µM*	5.4%
O=c1oc2ccc3ccccc3c2cc1-c1nc2c(s1)CCc1ccccc1-2	x	x	x	-5.7%	x	x
COc1ccc(N(C(=O)c2ccccc2C)S(=O)(=O)c2ccc3c(c2)n(C)c(=O)n3C)cc1	-4.0%	x	x	4.5%	x	x
COCc1nnc(NC(=O)C2CCN(C(=O)c3ccco3)CC2)s1	-3.6%	-1.6%	-19.3	-7.5%	26.7µM*	-2.2%
O=C(CSc1ccccc1C(=O)O)NC12CC3CC(CC(C3)C1)C2	-3.5%	-2.8%	-12.5	-24.6%	29.9µM*	4.3%
CCCCOc1ccc(S(=O)(=O)Nc2cccc(-c3ccc(N4CCOCC4)nn3)c2)cc1	-12.4%	x	x	-0.4%	x	x
Cc1nn(C)cc1/C=C1\SC(=S)NC1=O	-1.1%	0.5%	-81.9*	0.6%	-3.0%	-0.3%
O=Cc1sc(=O)n(Cc2cccc(C(=O)O)c2)c1Cl	-15.0%	u	-26.0	79.4µM*	29.9µM*	u
Cn1c(N=NC(=O)c2ccccc2)c(O)c2ccccc21	-2.1%	17.3%	-19.7	u	26.7µM*	-5.0%
Cc1ccc([C@@H]2CC=C(C(=O)O)[C@H](c3ccc(Cl)cc3)N2S(=O)(=O)c2ccc(C)cc2)cc1	u	-15.1%	2.2	7.1%	u	-2.1%
CCOc1cc(-c2cc(-c3ccc(C)cc3)nc(N)c2C#N)ccc1O	-10.1%	-23.4%	x	16.6%	3.4%	0.1%
CCN(CC)CCCNC(=O)CCC(=O)NNc1nc2ccccc2c2nc(C)nn12	-4.5%	-8.9%	-5.0	79.4µM*!	-2.5%	5.9%
CNC(=S)NNC(=O)c1ccc(=O)n(Cc2cccc(C(F)(F)F)c2)c1	-1.3%	3.3%	u	-10.4%	2.99µM*	-2.8%
CCOC(=O)c1ccc(N2C(=O)c3n[nH]c(-c4ccco4)c3C2c2ccccc2OC)cc1 (stereo unspecified)	-21.1%	x	x	-20.3%	x	x
